Pf growth 48h – Primary qHTS for delayed death inhibitors of the malarial parasite plastid, 48 hour incubation. Potency, µM (highest dose often 28.7 µM), inactives show at the top dose activity change, negative = inhibition, actives largely listed as inhibitors. 310,000 tested, 5.9% active. P. falciparum luciferase growth in erythrocytes, 48 h; note: % is set by controls: 0 for no effect and ±100 for the full control effect
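Here the parasites carry a stable luciferase gene and grow inside erythrocytes in Albumax-based RPMI medium with compound for one erythrocytic cycle. Activity is scored as loss of luminescent signal.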
SARS PLP yeast – qHTS of Yeast-based Assay for SARS-CoV PLP | Potency, µM (top dose mostly 32.9 µM), for inactives: at the highest dose activity, positive = growth rescue, usual class: activators | S. cerevisiae expressing SARS-CoV PLpro, growth rescue | 330,000 tested, 0.19% active; calls by dose curve; note: 0% is about no effect; nearly all actives have a fitted effect of over 55% in size
Sm TGR block – qHTS Assay for the Inhibitors of Schistosoma Mansoni Peroxiredoxins | Schistosoma mansoni thioredoxin glutathione reductase (TGR), Q962Y6 | purified TGR, DTNB reduction, TNB absorbance 405 nm | Potency, µM (top dose mostly 114 µM), inactives show at the highest dose activity change, negative = inhibition, usual class: inhibitors | 360,000 tested, 3% active; note: % is set by controls: 0 for no effect and ±100 for the full control effect; nearly all actives have a fitted effect of over 60% in size
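First, TGR (20 nM dispensed) and NADPH were mixed with compound. Second, a 15 min room-temperature incubation followed. Third, further NADPH and then DTNB were added to start the reaction. Finally, TNB absorbance was monitored kinetically.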
Pf growth 96h – Primary qHTS for delayed death inhibitors of the malarial parasite plastid, 96 hour incubation; AID 504834, 2011; Potency, µM (doses to about 28.7 µM), inactives show top-dose activity change, negative = inhibition, actives largely listed as inhibitors; P. falciparum luciferase reporter growth, 96 h; 320,000 tested, 6.9% active; note: % is set by controls: 0 for no effect and ±100 for the full control effect
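Parasite growth measured via integrated firefly luciferase reporter in P. falciparum. Infected erythrocytes at 2% hematocrit, 0.05% parasitemia final were treated 96 hours at 37 C under 5% CO2, and luminescence was read.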
An asterisk follows results filed as active. The list is not random: actives were taken first. Their share in the collection is about 12%. Unless noted, calls come from the whole dose curve; as a rule, active = well fitted curve in the direction sought with a large enough effect; inconclusive = small, poorly fitted or top-dose-only effect, or another doubt; inactive = no such curve, though single readings can be large; an effect the other way counts as inactive or inconclusive. Potency is the fitted concentration of half-maximal effect.

COc1cc(OC)c(OC)cc1/C=C/c1nc2cc3ccccc3cc2c(=O)n1-c1ccc(F)cc1F was read as Sm TGR block 12.9%.
`COC(=O)[C@]1(Cc2ccccc2)N[C@H](c2ccc(-c3ccc(F)cc3)cc2)[C@@H]2C(=O)N(C)C(=O)[C@@H]21` gave Pf growth 48h inconclusive, SARS PLP yeast -1.5%, Sm TGR block inconclusive and Pf growth 96h 13.1µM*.
Screening Cn1c2ccccc2c2cnn(CC(=O)Nc3ccccc3C(F)(F)F)c(=O)c21 returned Sm TGR block -1.8%.
For CC(=O)N1c2ccc(Cl)cc2C2C=CCC2C1c1cccc2ccccc12 (stereo not drawn) the results were Pf growth 48h 13.1µM*, SARS PLP yeast -68.5%, Sm TGR block -0.5% and Pf growth 96h 8.7%.
Screening CCOc1ccccc1CNC(=O)c1nc(-c2ccc(Cl)cc2)n2c1CCCCC2 returned Sm TGR block -2.7%.
Screening COc1ccc(CSc2ccc(-c3nc4ccccn4c3NCc3ccccc3)cc2OC)cc1 returned Pf growth 48h 10.4µM*, SARS PLP yeast 0.4%, Sm TGR block -0.2% and Pf growth 96h inconclusive.
For CCCCOc1ccc(/C=N/NC(=O)c2csc(C)c2C)cc1 the results were Pf growth 48h inconclusive, SARS PLP yeast -5.2% and Sm TGR block 11.3%.
Clc1cccc(/C=N/N2CCN(Cc3ccccc3)CC2)c1 was read as Pf growth 48h 45.8%, SARS PLP yeast 24.4%, Sm TGR block 6.3% and Pf growth 96h -15.4%.
For Cc1cccc(NC(=O)c2cc3c(=O)n4ccccc4nc3n2C)c1C the results were Sm TGR block 3.2%.
For CCC1CCc2sc(C(=O)NCC(c3ccccc3OC)N3CCCC3)cc2C1 (stereo not drawn) the results were Pf growth 48h 10.4µM*, SARS PLP yeast 0.4%, Sm TGR block -6.2% and Pf growth 96h 9.28µM*.
N#CC1=C(SCC(=O)Nc2ccc(C(=O)O)cc2)NC(=O)CC1c1ccco1 (stereo not drawn) was read as Pf growth 48h 38.0%, SARS PLP yeast -2.1%, Sm TGR block 35.5µM* and Pf growth 96h 16.1%.
For COc1ccc(S(=O)(=O)N2CCCC(C(=O)NCc3ccc4c(c3)OCO4)C2)cc1 (stereo not drawn) the results were Pf growth 48h 2.08µM*, SARS PLP yeast -3.2%, Sm TGR block -3.4% and Pf growth 96h -22.9%.
For O=C(Nc1ccncc1)C1c2ccccc2Oc2ccccc21 the results were Pf growth 48h 5.86µM*, SARS PLP yeast -3.9% and Sm TGR block 3.4%.
`Cc1ccc(NS(=O)(=O)c2ccc3c(c2)NC(=O)CCS3)cc1F` gave Pf growth 48h 9.28µM*, SARS PLP yeast 19.4%, Sm TGR block -21.5% and Pf growth 96h -19.6%.
Screening Cc1ccc(C)n1Cc1ccccc1Cl returned Pf growth 48h -15.7%, SARS PLP yeast 0.3%, Sm TGR block inconclusive and Pf growth 96h 11.9%.
CSc1ncccc1C(=O)OCC(=O)Nc1ccc(N2CCOCC2)cc1 was read as SARS PLP yeast 1.2%.
`Cc1cc(=O)[nH]c2cc(O)ccc12` gave Pf growth 48h 7.5%, SARS PLP yeast -3.2%, Sm TGR block -0.7% and Pf growth 96h 33.0%.
`Cc1c(-c2ccccc2)sc(N)c1C(=O)N1CCOCC1` gave Pf growth 48h 13.1µM*, SARS PLP yeast 3.7%, Sm TGR block -20.7% and Pf growth 96h 4.1%.
COc1ccc(S(=O)(=O)CCC(=O)Nc2c(C)cccc2C)cc1 was read as Pf growth 48h inconclusive, SARS PLP yeast 1.9%, Sm TGR block 39.8µM* and Pf growth 96h -15.3%.
CCOc1ccc(NC(=S)Nc2cccnc2)cc1 was read as Pf growth 48h -2.6%, SARS PLP yeast 11.7%, Sm TGR block inconclusive and Pf growth 96h 25.8%.
Screening COc1ccc(Cl)cc1NC(=O)CSc1nnc2[nH]c(=O)cc(-c3ccccc3)n12 returned Sm TGR block -9.9%.
Screening Fc1cccc(/C=C2\CCCC3=C2NC(=S)NC3c2cccc(F)c2)c1 (stereo not drawn) returned Pf growth 48h 2.62µM*, SARS PLP yeast 0.4%, Sm TGR block 20µM* and Pf growth 96h 4.15µM*.
`CCOc1cc(C2C(C#N)=C(N)SC(N)=C2C#N)ccc1OCCN1CCOCC1` gave Pf growth 48h 9.28µM*, SARS PLP yeast 2.1% and Sm TGR block 22.4µM*.
For COc1ccc(NC(=O)COc2ccccc2)cc1Cl the results were Pf growth 48h 5.8%, SARS PLP yeast -5.1%, Sm TGR block -18.2% and Pf growth 96h inconclusive.
Screening COCC(C)n1c(C)cc(C(=O)CSc2nc3ccccc3c(=O)[nH]2)c1C (stereo not drawn) returned Pf growth 48h inconclusive, SARS PLP yeast 2.5%, Sm TGR block 0.1% and Pf growth 96h inconclusive.
Screening CCCCC(=O)Nc1nnc(SCC(=O)NCC2CCCO2)s1 (stereo not drawn) returned Pf growth 48h 9.0%, SARS PLP yeast -0.7%, Sm TGR block 2.5% and Pf growth 96h -0.3%.
Screening O=C(CSc1nnc(CNC(=O)c2c(F)cccc2F)o1)NCc1ccco1 returned Pf growth 48h -16.2%, SARS PLP yeast 1.8%, Sm TGR block -3.2% and Pf growth 96h 0.0%.
CC[C@H]1OC(=O)[C@H](C)[C@@H](O[C@H]2C[C@@](C)(OC)[C@@H](O)[C@H](C)O2)[C@H](C)[C@@H](O[C@@H]2O[C@H](C)C[C@H](N(C)C)[C@H]2O)[C@](C)(OC)C[C@@H](C)C(=O)[C@H](C)[C@@H](O)[C@]1(C)O was read as SARS PLP yeast 2.0% and Sm TGR block 0.9%.
For CC(=O)c1ccc(NC(=S)N2C(C)CCCC2C)cc1 (stereo not drawn) the results were Pf growth 48h inconclusive, SARS PLP yeast inconclusive, Sm TGR block 35.5µM* and Pf growth 96h 51.0%.
CCOc1ccc(NC(=O)C2CCN(S(=O)(=O)c3ccc4c(c3)oc(=O)n4C)CC2)cc1 was read as Sm TGR block -1.6%.
`N#CCc1nn(-c2ccc(Cl)cc2)c(N)c1C#N` gave Pf growth 48h -5.6%, SARS PLP yeast 8.0%, Sm TGR block -0.3% and Pf growth 96h 13.1µM*.
`CCC(=O)N(C(=O)CC)N1CCN(c2ccncc2S(=O)(=O)N2CCCCC2)CC1` gave Pf growth 48h inconclusive, SARS PLP yeast -4.0%, Sm TGR block 1.5% and Pf growth 96h inconclusive.
`CCOC(=O)c1ccccc1NC(=O)CSc1nc2ccccc2c(=O)n1CCCN1CCOCC1` gave SARS PLP yeast 10.4%.
Screening CC(C)=CCN1CCN(Cc2cccc3nccnc23)CC1CCO (stereo not drawn) returned Pf growth 48h 32.2%, SARS PLP yeast 1.0%, Sm TGR block 0.7% and Pf growth 96h inconclusive.
